Screening data as filed in PubChem.
Rows were chosen to be rich in hits. Some 4.8% of all compounds tested hit in one or more screens of this group.
tim23-1 inh – growth inhibitors of tim23-1 mutant yeast, primary screen, luminescence, uHTS; S. cerevisiae tim23-1 growth, BacTiter-Glo luminescence, 24 h; inhibition, % at 20 µM; 1.3% of 330,000 active;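 active means growth inhibition of the mutant yeast at or above 50%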;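 further: temperature-sensitive mutant grown at 25 °C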
PfHsp90 set2 – growth inhibition of PfHsp90-expressing yeast, primary screen, antimalarial PfHsp90 inhibitor project, S. cerevisiae, BacTiter-Glo luminescence, single point, set 2. BacTiter-Glo ATP, 48 h; yeast lacking PDR1 and PDR3 efflux regulators. inhibition, % at 9.4 µM. 0.32% of 310,000 active;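 active means every replicate shows inhibition above about 80%, whatever the replicate mean, limit read from the data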
NALP1 yeast inh – NALP1 inflammasome inhibitors in reconstituted yeast, colorimetric, S. cerevisiae, triplicate retest; inhibition, % at 10 µM; S. cerevisiae NALP1/ASC/caspase-1 growth, X-gal OD620, 72 h; 0.61% of 280,000 active; in the data active means inhibition mostly above about 24%, no sharp cut-off; inactive means mostly below about 32%
TIM10 inh – growth inhibitors of isogenic TIM10 control yeast, primary screen, counter-screen for tim10-1 yeast inhibitor project, luminescence, uHTS; inhibition, % at 10 µM; 1.4% of 330,000 active; S. cerevisiae TIM10 strain growth, BacTiter-Glo luminescence, 24 h;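 active means inhibition of 40% or more at the single tested concentration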;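 further: wild-type TIM10 isogenic control strain grown at permissive 25 °C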
tim10-1 inh – growth inhibitors of tim10-1 mutant yeast, primary screen, luminescence, uHTS. inhibition, % at 20 µM. AID 463190, 2010. S. cerevisiae tim10-1 ts strain growth, BacTiter-Glo, 24 h. 2.2% of 330,000 active;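 active means inhibition of at least 40%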;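 further: mutant grown at 25 °C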
SKKanGAS inh – S. pyogenes SKKanGAS growth inhibitors in kanamycin, primary screen, streptokinase expression inhibitor project, SKKanGAS strain, BacTiter-Glo luminescence; 6 h; inhibition, % at 7.5 µM; 1.3% of 300,000 active; AID 1662, 2009;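 active means mean replicate score, as percent of positive control median, at least 50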;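 further: strain carries kanamycin resistance gene driven by streptokinase promoter and grows in 40 µg/ml kanamycin; loss of luminescence reflects streptokinase promoter inhibition or plain growth inhibition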
tim10 confirm – growth inhibitors of wild-type TIM10 yeast, confirmation, counter-screen for tim10-1 synthetic lethality project, single concentration, luminescence, S. cerevisiae; shares compounds with TIM10 inh; S. cerevisiae tim10 strain growth, BacTiter-Glo luminescence, 24 h; inhibition, % at 10 µM; 63% of 4,600 active;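 active means inhibition of yeast growth at or above a set limit in either of two replicates at 10 µM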; further: this counterscreen used the strain with wild-type TIM10
Large screens that a line does not name were inactive (follow-up assays come after a bar, where shown).

O=C(c1ccc(Cl)cc1)N1CCN(c2ccnc3cc(Cl)ccc23)CC1	none (no result: tim23-1 inh, TIM10 inh, tim10-1 inh)
C/C(CC1CC(COCC(C)C)OC1=O)=N\NC(N)=S (stereo unspecified)	TIM10 inh 96.4 | tim10 confirm inactive
Cc1ccc(-c2c[n+](CC(=O)Nc3ccc(C)cc3C)c3n2CCC3)cc1	none
C[C@@H](NC(=O)/C(C#N)=C/c1ccc(O)c(O)c1)c1ccccc1	none (no result: NALP1 yeast inh, SKKanGAS inh)
CCC(C)(C)NC(=O)CN(CCc1cccc(C)c1)C(=O)c1csnn1	none
CN(C)CCCn1c(SCC(=O)Nc2nc(-c3cccc(Br)c3)cs2)nc2ccccc2c1=O	TIM10 inh 43, SKKanGAS inh 97 (no result: NALP1 yeast inh) | tim10 confirm inactive
FC(F)Oc1ccc(NC(=S)NCc2ccccc2)cc1	none
CCOc1ccc(C2C(C(=O)C3CC3)N3C=C(C#N)C=CC3C2(C#N)C#N)cc1 (stereo unspecified)	none (no result: PfHsp90 set2)
CC1(C)CC(c2nc(-c3ccc(Br)cc3)cs2)CCS1 (stereo unspecified)	none (no result: NALP1 yeast inh)
O=C(C1=C[C@@H](c2coc3ccccc3c2=O)C[C@@H](OCc2ccc(CO)cc2)O1)N1CCN(Cc2ccc3c(c2)OCO3)CC1	none
CO/N=C(\Cn1ncc(N2CCCC2)c(Br)c1=O)c1ccc(Cl)cc1	none (no result: PfHsp90 set2)
O=Cc1[nH]c2ccccc2c1N(C(=O)CCl)c1ccc([N+](=O)[O-])cc1	TIM10 inh 41.3 | tim10 confirm inactive
CN(C)CCN(C(=O)C1=COCCO1)c1nc2ccc(F)cc2s1	TIM10 inh 64.3 | tim10 confirm inactive
CCCN(CCC)CCCNC(=O)c1cc2cc3ccc(OC)cc3nc2o1	TIM10 inh 64.6 | tim10 confirm inactive
O=C1C(Nc2cccc(O)c2)=C(N2CCCCC2)C(=O)c2ccccc21	TIM10 inh 46 | tim10 confirm 40
CC(C)CCOP(=O)(c1ccc(N(C)C)cc1)C(O)c1ccccc1F (stereo unspecified)	TIM10 inh 50.1 | tim10 confirm 41.4
CC(NC(=O)/C(C#N)=C/c1ccc(Cl)c([N+](=O)[O-])c1)c1ccccc1 (stereo unspecified)	TIM10 inh 63.3 (no result: PfHsp90 set2) | tim10 confirm 57.4
C/C(=N\Nc1ccc(S(=O)(=O)N2CCCCC2)cn1)c1cccc(Br)c1	TIM10 inh 41.2 (no result: NALP1 yeast inh, SKKanGAS inh) | tim10 confirm 45.5
COc1cccc(/C=C/C(=O)OCC(=O)NC2CC2)c1	none (no result: NALP1 yeast inh, SKKanGAS inh)
COc1ccccc1-c1coc2cc(O)cc(O)c2c1=O	TIM10 inh 42 | tim10 confirm inactive
CN(C)CCCN(C(=O)c1cc(-c2cccs2)nc2ccccc12)c1nc2ccc(F)cc2s1	TIM10 inh 49.4 (no result: PfHsp90 set2) | tim10 confirm 31.7
COc1ccc(-c2cc(C(F)F)n3ncc(C(=O)NCC4CCCO4)c3n2)cc1 (stereo unspecified)	TIM10 inh 45.2 (no result: NALP1 yeast inh) | tim10 confirm 34.1
CN(C)S(=O)(=O)c1cccc(NC(=S)NC(=O)C2CCCCC2)c1	TIM10 inh 41.1 | tim10 confirm 35.3
O=C(NCc1ccccc1)c1cc(-c2cccs2)on1	none
Cc1ccc(S(=O)(=O)N(CC(=O)NC2CCCCCC2)c2ccccc2F)cc1	TIM10 inh 40.4 | tim10 confirm inactive
COc1ccc(Nc2ccc(OC)cc2)cc1	none (no result: PfHsp90 set2)
CC(C)(C)c1ccc(OCCNC(=S)Nc2ccccc2)cc1	NALP1 yeast inh 30, TIM10 inh 54 | tim10 confirm 39
Oc1ccc(-c2n[nH]c(=S)n2Cc2ccccc2)cc1	none
O=C(Nc1nnc(-c2ccncc2)o1)c1cccc(N2C(=O)CCC2=O)c1	none
O=C(NC(=S)Nc1ccc2c(c1)OCCO2)c1cccc2ccccc12	TIM10 inh 44.1 | tim10 confirm 48.3
CCOc1ccccc1N1CCN(C(=O)c2ccncc2)CC1	none
CN(C)S(=O)(=O)c1cccc(NC(=O)/C=C/c2ccc(S(=O)(=O)N3CCOCC3)cc2)c1	none (no result: NALP1 yeast inh, SKKanGAS inh)
Cc1nc(Nc2c(Cl)cccc2Cl)sc1C(=O)Nc1ccccc1	TIM10 inh 44.5 | tim10 confirm inactive
O=C(CNS(=O)(=O)c1ccccc1)N1CCN(c2ccccc2)CC1	none
